In the supplement of paper PMC10849652:
Targets with a hit are over-represented here; the source holds about 8,800 in all. About 0.5% of all pairs of compound and target were hits. A number with no mark means an inactive call.

Experiments:
Assay in all cases: log2 fold change, soluble protein after heating vs DMSO (PISA); higher = thermal stabilisation; K562 lysate, 10 uM; active = over 0.2 and 3.5 SD of the protein, either way, in both replicates (recomputed)
[1] = compound: C#Cc1cccc(Nc2ncnc3cc(OCCOC)c(OCCOC)cc23)c1 [erlotinib]
How it was run: (§1)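 Thermal stability, expressed as log-two fold change relative to solvent controls, is given from duplicates. Crude K562 extract in PBS pH 7.4 with 1 mM MgCl2, at 1 mg/mL protein, was treated with 10 μM compound for 30 min and heated in aliquots for 3 min across 48°C-58°C. After pooling, adjustment to 0.5% NP-40 at 4°C and centrifugation at 21,000xg for 90 min, supernatant protein was measured by TMTpro 16plex LC-MS/MS with channel sums equalised.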

[2] = compound: C/C(=N\NC(=O)C1=CC(=CC=C1)S(=O)(=O)N2CCOCC2)/C3=C(C=CC(=C3)Cl)O
How it was run: as §1

[3] = compound: C1=CC(=CC=C1C2=NC3=C(N2)C=C(C=C3)C(=O)N)OC4=CC=C(C=C4)Cl
How it was run: as §1

[4] = compound: C1=CC2=C(C=CC(=C2)/C=C\3/C(=O)NC(=NCC4=CC=CS4)S3)N=C1
How it was run: as §1

[5] = compound: C1=CC2=NC=CN=C2C=C1/C=C/3\C(=O)NC(=O)S3
How it was run: as §1

[6] = compound: C1=CC=C(C=C1)C2=NC(=C(N2)C3=CC=NC=C3)C4=CC(=C(C=C4)Cl)O
How it was run: as §1

[7] = compound: C1=CC=C2C(=C1)C3=NNC4=CC=CC(=C43)C2=O
How it was run: as §1

[8] = compound: C1CCN(C1)C(=O)NC2=CC=CC(=C2)NC3=NC=C(C(=N3)NCCC4=CN=CN4)Br
How it was run: as §1

[9] = compound: C1CN(CCC1(CC2=CC=C(C=C2)Cl)N)C3=NC=NC4=C3C=CN4
How it was run: as §1

[10] = compound: C1COCCN1CCN2C3=CC=CC=C3N=C2NC(=O)C4=CC(=CC=C4)[N+](=O)[O-] [IRAK-1-4 Inhibitor I]
How it was run: as §1

[11] = compound: C=CC(=O)N1CCC[C@@H](n2nc(-c3ccc(Oc4ccccc4)cc3)c3c(N)ncnc32)C1 [ibrutinib]
How it was run: as §1

[12] = compound: CC(=O)c1cnc2ccc(-c3cc(Cl)c(O)c(Cl)c3)nc2c1N[C@H]1CC[C@H](CN(C)C)CC1
How it was run: as §1

[13] = compound: CC(C)(C)Cn1c(N)nc2ccc(-c3[nH]c(C(C)(C)C)nc3-c3ccc(F)cc3)nc21 [ralimetinib]
How it was run: as §1

[14] = compound: CC(C)(O)CC(=O)NCCn1ccc2ncnc(Nc3ccc(Oc4cccc(C(F)(F)F)c4)c(Cl)c3)c21
How it was run: as §1

[15] = compound: CC(C)C1=C2N=C(C=C(N2N=C1)NCC3=CC=CC=C3)NCCCCCCN
How it was run: as §1

[16] = compound: CC1=C(C(CC(=O)N1)C2=CC=C(C=C2)C(F)(F)F)C(=O)NC3=C(C=C4C(=C3)C=NN4)F
How it was run: as §1

[17] = compound: CC1=C(C2=C(C=C1)C(=O)C3=CC=CC=C3N2CCCN)C
How it was run: as §1

[18] = compound: CC1=C(C=C(C=C1)NC(=O)C2=CC(=CC=C2)C(C)(C)C#N)NC3=CC4=C(C=C3)N=CN(C4=O)C
How it was run: as §1

[19] = compound: CC1=C(C=C(C=C1)NC(=O)C2=CC(=CC=C2)N(C)C)NC(=O)C3=CC=C(C=C3)O
How it was run: as §1

[20] = compound: CC1=CC=C(C=C1)SC2=C3C=C(SC3=CN=C2)C(=O)N
How it was run: as §1

UniProt Q9P0U4, sequence (Q9P0U4 whole entry, looked up): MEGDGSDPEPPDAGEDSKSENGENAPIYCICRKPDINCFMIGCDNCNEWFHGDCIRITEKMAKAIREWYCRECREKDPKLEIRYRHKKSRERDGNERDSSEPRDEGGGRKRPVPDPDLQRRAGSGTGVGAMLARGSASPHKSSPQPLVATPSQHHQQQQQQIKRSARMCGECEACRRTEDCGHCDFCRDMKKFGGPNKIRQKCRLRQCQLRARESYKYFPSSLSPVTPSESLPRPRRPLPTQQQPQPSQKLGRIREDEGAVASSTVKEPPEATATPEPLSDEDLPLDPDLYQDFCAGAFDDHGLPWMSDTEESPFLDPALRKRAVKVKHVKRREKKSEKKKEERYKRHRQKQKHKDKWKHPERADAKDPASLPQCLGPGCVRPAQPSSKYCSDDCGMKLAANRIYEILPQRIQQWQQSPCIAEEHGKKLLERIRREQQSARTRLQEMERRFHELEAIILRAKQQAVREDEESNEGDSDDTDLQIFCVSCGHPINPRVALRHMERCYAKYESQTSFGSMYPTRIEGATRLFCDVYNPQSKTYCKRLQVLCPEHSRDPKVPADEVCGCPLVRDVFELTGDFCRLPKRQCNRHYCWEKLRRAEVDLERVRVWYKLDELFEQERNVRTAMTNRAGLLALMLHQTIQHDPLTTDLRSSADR
UniProt P49674, sequence (P49674 whole entry, looked up): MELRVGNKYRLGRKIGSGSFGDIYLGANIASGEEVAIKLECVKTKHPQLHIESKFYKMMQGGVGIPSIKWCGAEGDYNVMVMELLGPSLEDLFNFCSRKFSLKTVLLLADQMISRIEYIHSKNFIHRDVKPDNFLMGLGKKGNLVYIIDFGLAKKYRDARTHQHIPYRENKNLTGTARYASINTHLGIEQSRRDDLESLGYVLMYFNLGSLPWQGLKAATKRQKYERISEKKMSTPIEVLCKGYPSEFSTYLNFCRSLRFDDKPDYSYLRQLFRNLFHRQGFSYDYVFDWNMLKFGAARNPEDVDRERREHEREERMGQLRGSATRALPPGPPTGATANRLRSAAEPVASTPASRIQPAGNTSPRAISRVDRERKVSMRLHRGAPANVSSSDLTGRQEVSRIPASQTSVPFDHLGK
UniProt Q9UPY3, sequence (Q9UPY3 whole entry, looked up): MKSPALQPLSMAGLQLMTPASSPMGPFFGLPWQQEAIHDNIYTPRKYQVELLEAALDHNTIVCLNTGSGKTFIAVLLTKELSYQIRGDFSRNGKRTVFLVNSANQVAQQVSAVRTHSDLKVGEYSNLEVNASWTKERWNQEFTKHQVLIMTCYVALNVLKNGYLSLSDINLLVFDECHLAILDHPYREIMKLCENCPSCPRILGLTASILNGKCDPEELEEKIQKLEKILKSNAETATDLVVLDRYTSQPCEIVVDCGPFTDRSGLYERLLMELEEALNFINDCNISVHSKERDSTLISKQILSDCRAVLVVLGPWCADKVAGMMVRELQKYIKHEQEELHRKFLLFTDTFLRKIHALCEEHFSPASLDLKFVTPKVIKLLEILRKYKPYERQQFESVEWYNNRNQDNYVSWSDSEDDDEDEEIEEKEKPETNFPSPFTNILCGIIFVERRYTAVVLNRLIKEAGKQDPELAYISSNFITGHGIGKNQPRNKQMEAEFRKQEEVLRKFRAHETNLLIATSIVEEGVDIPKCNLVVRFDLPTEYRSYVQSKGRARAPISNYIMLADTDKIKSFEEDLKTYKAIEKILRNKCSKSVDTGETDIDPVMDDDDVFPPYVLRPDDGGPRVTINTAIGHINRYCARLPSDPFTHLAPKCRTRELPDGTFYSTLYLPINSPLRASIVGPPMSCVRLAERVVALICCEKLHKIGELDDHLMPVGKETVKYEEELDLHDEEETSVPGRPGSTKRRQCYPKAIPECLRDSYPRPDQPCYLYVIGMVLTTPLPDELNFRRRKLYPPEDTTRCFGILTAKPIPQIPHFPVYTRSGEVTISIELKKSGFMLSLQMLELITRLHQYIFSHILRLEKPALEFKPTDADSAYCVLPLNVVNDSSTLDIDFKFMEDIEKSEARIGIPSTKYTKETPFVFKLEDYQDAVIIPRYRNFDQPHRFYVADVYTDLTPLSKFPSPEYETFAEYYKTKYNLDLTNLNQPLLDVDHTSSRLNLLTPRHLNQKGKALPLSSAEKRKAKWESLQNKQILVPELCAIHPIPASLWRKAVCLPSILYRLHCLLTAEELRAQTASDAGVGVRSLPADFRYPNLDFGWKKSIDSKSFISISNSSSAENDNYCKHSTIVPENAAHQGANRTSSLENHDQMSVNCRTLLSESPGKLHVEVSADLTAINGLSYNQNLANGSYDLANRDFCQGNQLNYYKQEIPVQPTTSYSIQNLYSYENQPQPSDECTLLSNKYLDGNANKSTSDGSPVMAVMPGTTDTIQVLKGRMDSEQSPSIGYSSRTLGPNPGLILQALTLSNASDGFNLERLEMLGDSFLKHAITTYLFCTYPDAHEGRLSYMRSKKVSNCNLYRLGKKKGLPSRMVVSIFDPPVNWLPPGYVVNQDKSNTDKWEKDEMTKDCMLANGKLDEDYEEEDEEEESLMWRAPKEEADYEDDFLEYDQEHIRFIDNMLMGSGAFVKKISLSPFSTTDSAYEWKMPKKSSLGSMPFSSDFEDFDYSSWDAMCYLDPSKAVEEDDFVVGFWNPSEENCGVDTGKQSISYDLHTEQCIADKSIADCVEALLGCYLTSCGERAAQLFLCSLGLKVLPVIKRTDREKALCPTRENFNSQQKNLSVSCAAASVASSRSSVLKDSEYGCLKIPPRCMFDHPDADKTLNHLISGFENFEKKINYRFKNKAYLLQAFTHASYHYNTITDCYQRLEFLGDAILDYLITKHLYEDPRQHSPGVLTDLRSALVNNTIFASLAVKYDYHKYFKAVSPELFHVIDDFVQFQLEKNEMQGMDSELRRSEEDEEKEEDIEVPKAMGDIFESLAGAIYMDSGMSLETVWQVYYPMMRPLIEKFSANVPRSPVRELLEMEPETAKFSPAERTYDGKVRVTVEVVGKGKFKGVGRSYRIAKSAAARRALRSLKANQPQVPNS
UniProt P99999, sequence (P99999 whole entry, looked up): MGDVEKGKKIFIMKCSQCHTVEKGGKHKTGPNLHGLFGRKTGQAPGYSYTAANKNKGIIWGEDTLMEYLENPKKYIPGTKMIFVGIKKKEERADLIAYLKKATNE
UniProt O60762, sequence (O60762 whole entry, looked up): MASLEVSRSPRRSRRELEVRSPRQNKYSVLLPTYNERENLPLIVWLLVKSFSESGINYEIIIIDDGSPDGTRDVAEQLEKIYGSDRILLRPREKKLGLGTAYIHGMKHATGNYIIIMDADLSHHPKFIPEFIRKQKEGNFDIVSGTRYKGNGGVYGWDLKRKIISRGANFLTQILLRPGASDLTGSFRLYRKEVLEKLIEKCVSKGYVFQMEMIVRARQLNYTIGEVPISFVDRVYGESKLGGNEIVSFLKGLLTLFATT
UniProt P57737, sequence (P57737 whole entry, looked up): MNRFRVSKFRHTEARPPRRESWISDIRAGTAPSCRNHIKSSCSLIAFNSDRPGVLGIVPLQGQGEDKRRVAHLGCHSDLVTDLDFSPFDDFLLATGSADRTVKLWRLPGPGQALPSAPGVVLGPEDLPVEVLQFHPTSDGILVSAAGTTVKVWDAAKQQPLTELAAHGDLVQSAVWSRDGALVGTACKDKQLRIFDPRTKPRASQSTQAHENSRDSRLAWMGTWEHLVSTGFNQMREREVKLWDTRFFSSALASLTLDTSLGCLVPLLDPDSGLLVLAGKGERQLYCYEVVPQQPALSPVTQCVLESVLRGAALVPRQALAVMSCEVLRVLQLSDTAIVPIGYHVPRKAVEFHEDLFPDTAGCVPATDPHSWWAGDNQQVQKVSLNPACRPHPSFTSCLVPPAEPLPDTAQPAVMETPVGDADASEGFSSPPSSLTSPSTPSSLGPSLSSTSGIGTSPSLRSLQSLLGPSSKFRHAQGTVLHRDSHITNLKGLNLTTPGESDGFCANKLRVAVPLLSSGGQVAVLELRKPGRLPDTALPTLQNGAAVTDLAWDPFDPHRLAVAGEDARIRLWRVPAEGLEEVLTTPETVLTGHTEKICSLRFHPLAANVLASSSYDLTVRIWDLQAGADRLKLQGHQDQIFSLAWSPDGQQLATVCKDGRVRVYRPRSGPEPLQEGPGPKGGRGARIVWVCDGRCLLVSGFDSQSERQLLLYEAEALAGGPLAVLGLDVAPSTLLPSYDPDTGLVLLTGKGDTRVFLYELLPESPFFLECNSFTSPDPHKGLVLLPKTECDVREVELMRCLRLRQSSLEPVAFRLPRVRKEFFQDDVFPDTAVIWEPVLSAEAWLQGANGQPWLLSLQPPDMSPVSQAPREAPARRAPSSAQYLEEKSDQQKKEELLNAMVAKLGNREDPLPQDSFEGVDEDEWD
UniProt Q14746, sequence (Q14746 whole entry, looked up): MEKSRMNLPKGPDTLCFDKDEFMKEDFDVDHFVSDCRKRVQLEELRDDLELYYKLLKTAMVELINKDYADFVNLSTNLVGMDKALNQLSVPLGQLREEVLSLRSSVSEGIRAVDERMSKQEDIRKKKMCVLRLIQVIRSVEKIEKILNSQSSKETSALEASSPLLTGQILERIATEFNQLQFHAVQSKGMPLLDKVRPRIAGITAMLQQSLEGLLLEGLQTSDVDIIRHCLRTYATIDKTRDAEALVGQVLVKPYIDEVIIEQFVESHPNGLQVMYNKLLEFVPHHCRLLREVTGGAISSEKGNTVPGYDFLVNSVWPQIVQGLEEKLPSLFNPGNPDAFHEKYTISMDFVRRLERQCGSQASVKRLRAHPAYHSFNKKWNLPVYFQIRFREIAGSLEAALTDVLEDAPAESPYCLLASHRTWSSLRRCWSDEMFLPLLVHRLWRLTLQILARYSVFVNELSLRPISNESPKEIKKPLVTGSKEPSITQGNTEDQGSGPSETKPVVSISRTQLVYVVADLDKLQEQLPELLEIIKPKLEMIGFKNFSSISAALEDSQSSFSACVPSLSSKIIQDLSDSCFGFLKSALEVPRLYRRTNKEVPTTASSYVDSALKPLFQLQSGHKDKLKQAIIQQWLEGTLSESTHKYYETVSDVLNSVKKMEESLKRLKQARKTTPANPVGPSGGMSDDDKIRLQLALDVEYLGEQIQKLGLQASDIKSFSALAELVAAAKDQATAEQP

Target	log2 fold change [1]	log2 fold change [2]	log2 fold change [3]	log2 fold change [4]	log2 fold change [5]	log2 fold change [6]	log2 fold change [7]	log2 fold change [8]	log2 fold change [9]	log2 fold change [10]	log2 fold change [11]	log2 fold change [12]	log2 fold change [13]	log2 fold change [14]	log2 fold change [15]	log2 fold change [16]	log2 fold change [17]	log2 fold change [18]	log2 fold change [19]	log2 fold change [20]
CORO7 isoform 3 (UniProt P57737)	0.035	-0.009	-0.079	0.013	0	0.016	-0.016	0.009	0.026	-0.04	-0.01	0.002	0.016	0.031	0.009	-0.013	-0.006	-0.006	0.02	0.005
DNAAF5 (UniProt Q86Y56)	-0.008	0.041	-0.062	-0.057	0.021	-0.016	-0.08	-0.003	0.007	-0.039	-0.043	0.032	0.074	-0.049	-0.043	-0.002	-0.005	-0.035	0.047	0.061
CYCS (UniProt P99999)	-0.022	-0.121	-0.019	-0.006	0.003	0.008	0.02	0.011	0.002	-0.005	0.027	0.024	0	0.004	-0.016	-0.05	-0.005	0.012	-0.015	0.031
COG2 (UniProt Q14746)	0.009	0.036	-0.021	-0.022	-0.032	-0.017	-0.001	0.011	0.031	0.03	-0.029	-0.023	0.017	-0.017	0	0.023	-0.035	-0.019	0.062	-0.009
CNIH4 (UniProt Q9P003)	0.049	-0.139	-0.06	0.129	-0.071	-0.022	-0.162	0.01	-0.131	-0.078	0.13	-0.014	0.006	-0.152	0.278	0.066	-0.115	-0.008	0.211	-0.024
CSNK2A2 (UniProt P19784)	0	-0.209	-0.015	0.383	0.699 (active)	0.032	0.375	0.277	0.024	0.022	-0.015	0.666 (active)	0.012	-0.014	-0.01	-0.046	0.185	-0.017	0.003	0
CIC (UniProt I3L2J0)	0.013	-0.248	0.079	0.122	0.027	-0.047	-0.062	0.005	-0.04	0.04	0.036	0.044	0.055	-0.083	0.013	0.054	-0.044	0.029	0.02	0.028
COASY isoform 2 (UniProt Q13057)	0.006	-0.049	-0.044	-0.007	0.022	-0.018	-0.05	-0.019	0.024	-0.019	0.024	-0.015	0.103	0.002	-0.003	0.013	-0.001	-0.013	0.037	0.014
CXXC1 isoform 2 (UniProt Q9P0U4)	0.02	-0.031	-0.051	0.029	-0.085	-0.036	-0.088	0.082	0.04	0.059	-0.034	-0.078	0.013	-0.089	-0.005	-0.01	0.082	0.004	0.061	-0.155
DNAH10 (UniProt Q8IVF4)	0.003	0.047	-0.059	-0.053	-0.026	0.026	-0.043	0.012	0.036	0.054	0.038	-0.017	-0.123	-0.112	-0.015	-0.04	-0.069	0.137	-0.014	-0.051
COQ8A (UniProt Q8NI60)	0.154	0.014	-0.057	0.008	-0.083	0.029	0.105	-0.01	0.007	-0.034	-0.061	0.611 (active)	0.143	0.115	-0.009	-0.139	-0.074	-0.04	0	-0.068
CSNK1E (UniProt P49674)	-0.003	0.006	0.161	0.047	0.018	0.297 (active)	0.345 (active)	-0.056	0.009	-0.032	0.029	0.287	0.208	-0.026	-0.04	-0.012	-0.064	-0.049	-0.028	-0.039
DPM1 (UniProt O60762)	-0.009	-0.039	-0.036	0.056	-0.015	-0.007	0.041	-0.022	-0.014	-0.008	-0.016	-0.018	-0.025	-0.027	-0.009	0.033	0.015	0.006	0.014	0.023
DDB2 (UniProt Q92466)	-0.007	-0.028	0.07	0.052	0.064	-0.024	0	-0.075	-0.041	0.026	0.075	-0.016	0.009	-0.033	-0.007	0.091	-0.003	0.009	0	0.01
CTPS1 (UniProt P17812)	-0.002	0.011	-0.027	-0.009	0.005	-0.013	-0.011	-0.007	-0.007	-0.001	-0.045	0.01	-0.017	-0.015	-0.022	-0.012	0.024	0.004	0.017	0.02
DICER1 (UniProt Q9UPY3)	0.013	-0.088	-0.056	-0.023	-0.027	0.03	-0.025	-0.064	-0.042	-0.016	-0.011	0.037	0.019	-0.055	0.012	0.044	0.003	0.018	0.013	0
